The whole screen tested about 300,000 compounds, of which about 37,000 (12%) were called active. Cut-off read from the data, not from the text of the source: active = max response mostly above about 13% (no sharp cut-off); inactive = mostly below about 14%. Many of the other results were omitted from the sample, so actives are more common in it than they were.
Assay: Cycloheximide Counterscreen for Small Molecule Inhibitors of Shiga Toxin; note: read at 38.3 µM for the half of the compounds with a filed dose; 0% is about no effect
Conditions: cell reporter, cycloheximide protein synthesis inhibition counterscreen; active compounds read high
With `COc1ccc(Cl)cc1NC(=O)C(C)N1CCc2ccccc21` (stereo not given) the max response was -0.595% (inactive).
In the case of `Cc1ccc(N2CC(C(=O)NCCS(=O)(=O)N3CCN(c4ccccc4)CC3)CC2=O)cc1` (stereo not given), the max response is reported as 1.37% (inactive).
For `O=C(NCCCn1ccnc1)c1cc(-c2ccccc2)on1`, the max response was 27.9% (active).
In the case of `O=C(Nc1ccc2c(c1)OCCO2)c1ccoc1`, the max response is reported as 35.3% (active).
With `COc1ccc(OC)c(Cc2nnc(CCC(=O)NC3CCCC3)o2)c1` the max response was 18.4% (active).
In the case of `CCc1ccc(N(C(=O)c2csnn2)C(C(=O)NC2CCCCC2)c2ccncc2)cc1` (stereo not given), the max response is reported as 8.95% (inactive).
With `CCCn1cc(S(=O)(=O)c2ccc(C)cc2)c(=O)c2cc(OCC)ccc21` the max response was -2.9% (inactive).
For `CCOc1cccc(/C=C/c2ccc3ccccc3n2)c1OC(C)=O`, the max response was 25.2% (active).
For `Oc1ccc(Cl)cc1C1C=C(c2ccc3c(c2)OCO3)NC(c2c(F)cccc2Cl)N1` (stereo not given), the max response was 59.8% (active).
In the case of `CC(C)N(C(=O)CSc1nc(COc2ccccc2)nc2ccccc12)C(C)C`, the max response is reported as 9.79% (inactive).
In the case of `Cc1nc(Nc2ccccc2F)c2nnn(Cc3ccccc3Cl)c2n1`, the max response is reported as -1.8% (inactive).
In the case of `CC(NS(=O)(=O)c1ccc(Br)cc1)C(=O)NCC1CCCO1` (stereo not given), the max response is reported as -1.6% (inactive).
With `CCNC(=S)N1CCN(C(=O)c2ccco2)CC1` the max response was -0.408% (inactive).
With `O=C(NCc1ccccn1)c1ccc2nc(-c3ccco3)c(-c3ccco3)nc2c1` the max response was 0.719% (inactive).
For `CC(C)C[C@@H](CO)N1CCN(Cc2ccc(O)cc2)CCC1=O`, the max response was -1.97% (inactive).
For `Nc1ccc(Oc2ccc(Cl)cc2)cc1`, the max response was 10.9% (inactive).
With `CCOC(=O)C1=C(c2ccccc2)NC(=S)NC1c1ccc(Cl)cc1` (stereo not given) the max response was 1.29% (inactive).
With `Cc1cc(=O)[nH]c(SCc2cccc(F)c2)n1` the max response was 0.752% (inactive).
In the case of `CCCOc1cccc(C(=O)Nc2ccccc2C(=O)N2CCN(C)CC2)c1`, the max response is reported as -0.829% (inactive).
In the case of `COc1ccc(C2CC(c3ccccc3)=NN2C(=O)COC(=O)COc2ccccc2)cc1` (stereo not given), the max response is reported as 2.88% (inactive).
For `CCOC(=O)c1cc2ccccc2n1CC(=O)c1ccccc1`, the max response was 1.26% (inactive).
In the case of `O=C(OCc1ccc(-c2ccccc2)cc1)c1cccc(O)c1`, the max response is reported as 57.7% (active).
In the case of `O=C(CSc1nc2ccccc2s1)Nc1ccc(C(=O)O)cc1`, the max response is reported as -4.27% (inactive).
For `COc1ccc(CCNC(=O)CN(C)S(=O)(=O)c2ccc3nc(C)sc3c2)cc1OC`, the max response was -1.23% (inactive).
In the case of `CC(C)c1ccc(Cc2nnc(NCCCO)[nH]c2=O)cc1`, the max response is reported as 12.2% (inactive).
With `Cc1cc(C)c(NC(=O)CSc2nc3ccncc3[nH]2)c(C)c1` the max response was 8.2% (inactive).
With `CCc1ccccc1NC(=O)CN(C)S(=O)(=O)c1ccc2c(c1)c(=O)n(C)c(=O)n2C` the max response was -5.59% (inactive).
For `Cc1ccc(S(=O)(=O)NCCSC(C)(C)C)cc1`, the max response was 1.94% (inactive).
With `CCCCOc1ccc(C(=O)NCc2ccco2)cc1` the max response was 27.4% (active).
In the case of `COc1ccccc1NC(=O)c1cc(N2C(=O)C3C4CCC(C4)C3C2=O)ccc1Cl` (stereo not given), the max response is reported as 21.1% (inactive).
With `CCOc1cccc(NC(=O)C2CCCN(S(=O)(=O)c3ccc(OC)cc3)C2)c1` (stereo not given) the max response was 2.3% (inactive).
For `CNC(=O)c1[nH]cnc1C(=O)N[C@@H](CC(C)C)C(=O)OCc1ccccc1`, the max response was 0.929% (inactive).
In the case of `O=C(O)CSc1nccc2ccccc12`, the max response is reported as 2.48% (inactive).
With `COc1ccc2[nH]c(C(=O)N/N=C/c3cc(OC)c(OC)c(OC)c3)cc2c1` the max response was 13.6% (inactive).
With `COc1cccc(NC(=O)c2ccccc2SC)c1` the max response was 2.56% (inactive).
For `COc1cc(OC)cc(C(=O)NC(=S)N2CCN(c3ccc(C(F)(F)F)cc3[N+](=O)[O-])CC2)c1`, the max response was 4.72% (inactive).
With `CC(=O)Nc1ccc(/C=N/NC(=O)c2cccs2)cc1` the max response was 58.5% (active).
In the case of `CN(C)c1ccc(NC(=O)CN2C3CCCC2CC(NC(=O)c2ccccc2)C3)cc1` (stereo not given), the max response is reported as -6.36% (inactive).
For `O=C(c1ccc(F)cc1)N1CCC(n2nnc3ccccc32)CC1`, the max response was 50% (active).
With `Cc1ccc(C(=O)N/C(=C/c2cccs2)C(=O)NCC2CCCO2)cc1` (stereo not given) the max response was -3.91% (inactive).
For `O=C(NCCCc1ccccc1)C(=O)c1c[nH]c2ccccc12`, the max response was 14.7% (active).
With `COc1ccc(NC(=O)NCCN2CCN(c3ccc(C)cc3)CC2)c(Cl)c1` the max response was -1.67% (inactive).
For `C[N+](C)(C)CCNC(=O)c1cc[n+](Cc2ccccc2)c(/C=N/O)c1`, the max response was -2.41% (inactive).
For `CC(=O)c1ccc(NC(=O)C(C)NCc2ccc(Cl)cc2)cc1` (stereo not given), the max response was 32.7% (active).
For `CCNC(=O)CC1C(=O)N(c2ccc(OC)cc2)C(=O)N1CCOC` (stereo not given), the max response was -2.06% (inactive).
In the case of `CC1CCN(c2oc(-c3ccccc3F)nc2C#N)CC1`, the max response is reported as 28.8% (active).
In the case of `CCc1ccc(CN(C)Cc2nc(Cc3ccccc3)no2)nc1`, the max response is reported as 0.562% (inactive).
For `COc1ccc(O)c(C(=O)c2cnc3c(c2)c(-c2ccc(F)cc2)c(C#N)c(=O)n3C)c1`, the max response was 11.3% (inactive).
In the case of `O=C(CCC(=O)n1ncc2ccccc21)NCc1ccccc1Cl`, the max response is reported as -1.42% (inactive).
For `CCOC(=O)c1cc2cc3ccccc3cc2oc1=O`, the max response was 21.6% (active).
For `O=C1NCC(=O)N(Cc2ccccc2)/C1=C/c1ccccc1`, the max response was -7.39% (inactive).
In the case of `Cc1ccc(C)c(NC(=O)C2Cc3ccccc3CN2C(=O)OCc2ccccc2)c1` (stereo not given), the max response is reported as -3.28% (inactive).
In the case of `CCOC(=O)c1cc(=O)c2ccc(OCc3ccccc3)cc2o1`, the max response is reported as -0.548% (inactive).
In the case of `C=CS(=O)c1sc(Cl)c(N2CCOCC2)c1[N+](=O)[O-]` (stereo not given), the max response is reported as -4.64% (inactive).
For `CC(=O)Nc1cccc(OCC(=O)/C=C2\N(C)c3ccccc3C2(C)C)c1`, the max response was 17% (inactive).
In the case of `O=C(NCc1cccs1)C1CCN(S(=O)(=O)c2ccc(Cl)cc2)CC1`, the max response is reported as 8.38% (inactive).
For `CCc1nc(C)cn1S(=O)(=O)c1cc([N+](=O)[O-])ccc1Cl`, the max response was -1.54% (inactive).
For `COC(=O)C1(CCSC)NC(c2ccc(OC)cc2OC)C2C(=O)N(c3cccc(C(C)=O)c3)C(=O)C21` (stereo not given), the max response was -3.66% (inactive).
In the case of `COc1ccc(Cc2nc(-c3ccccn3)no2)cc1OC`, the max response is reported as 33% (active).
For `CCOCCCNc1c(CC)c(C)c(C#N)c2nc3ccccc3n12`, the max response was -2.64% (inactive).
For `COC(=O)c1ccccc1Sc1c(/C=N/OCc2ccc(Cl)cc2)c(C(F)(F)F)nn1C`, the max response was 3.42% (inactive).
With `Nc1c(C(=O)NCc2ccccc2)sc2nc3c(cc12)C(=O)CCC3` the max response was 8.86% (inactive).
With `Cn1nc(C(F)(F)F)cc1C(=O)O` the max response was -2.03% (inactive).
With `COCCCC1CCN(C(=O)C2CCC(=O)N(C3CCCCCC3)C2)CC1` (stereo not given) the max response was -2.1% (inactive).
For `O=C(N/N=C/c1ccccn1)c1cccnc1`, the max response was 17.5% (active).
In the case of `COc1cc(/C=C2\SC(=O)NC2=O)ccc1OCc1ccc(Cl)nc1`, the max response is reported as -3.18% (inactive).
For `O=C(N/N=C/c1ccc(OCc2ccccc2)cc1)c1ccc(O)cc1`, the max response was 18.7% (inactive).
In the case of `CC(=O)N1CC[n+]2c(-c3ccc([N+](=O)[O-])cc3)csc21`, the max response is reported as 6.33% (inactive).
With `Cc1ccc(N(Cc2ccccc2O)C(=O)c2ccccc2F)cc1` the max response was -1.08% (inactive).
For `CC(NCc1nc2ccccc2n1C)C12CC3CC(CC(C3)C1)C2` (stereo not given), the max response was -1.92% (inactive).
With `Cc1cc(=O)n2[nH]c(-c3cccc(Cl)c3)cc2n1` the max response was 6.54% (inactive).
In the case of `Cc1cccc(NC(=O)c2ccc3ccccc3n2)n1`, the max response is reported as 56.4% (active).
For `O=C(NCCc1ccccc1)Oc1ccc(Cl)cc1`, the max response was 48.1% (active).
With `O=C(Nc1ccccc1C(=O)O)c1cc(S(=O)(=O)N2CCCCC2)cs1` the max response was -3.51% (inactive).
In the case of `O=C(Cn1cc(C(=O)C2CC2)c2ccccc21)Nc1ccccc1Cl`, the max response is reported as -7.35% (inactive).
In the case of `O=C(CSc1nnc(-c2ccc(NS(=O)(=O)c3ccccc3)cc2)o1)NCC1CCCO1` (stereo not given), the max response is reported as -1.17% (inactive).
For `O=C(c1cc(-c2ccc(O)cc2)on1)N1CCCc2ccccc21`, the max response was 32.9% (active).
For `OC(CNCc1ccc(Cl)c(Cl)c1)c1ccccc1` (stereo not given), the max response was 9.74% (inactive).
In the case of `O=C(NCCc1ccccc1)c1ccc(NC2=NC3CS(=O)(=O)CC3S2)cc1` (stereo not given), the max response is reported as 3.38% (inactive).
With `Cc1ccc(NC(=O)CSCC(=O)NC2CCCCC2)cc1` the max response was 1.06% (inactive).
With `CCOC(=O)N1CCN(C(=O)c2ccccc2N(Cc2ccccc2)S(=O)(=O)c2ccc(OC)cc2)CC1` the max response was -5.35% (inactive).
With `CCN1C(=O)c2cccc3c(S(=O)(=O)Nc4ccccc4O)ccc1c23` the max response was 9.32% (inactive).
In the case of `O=C(NNS(=O)(=O)c1ccccc1)c1cnn(-c2ccc(Cl)cc2)c1C(F)(F)F`, the max response is reported as 1.19% (inactive).
For `COCCN(C(=O)CCC(=O)Nc1nccs1)C(C(=O)NCCC(C)C)c1ccc(F)cc1` (stereo not given), the max response was -2.06% (inactive).
In the case of `COc1cccc(NC(=O)COc2cc(C)cc3oc(=O)cc(C)c23)c1`, the max response is reported as -6.8% (inactive).
For `COCCCNCCOCCOc1ccc(Cl)cc1Br`, the max response was -3.84% (inactive).
For `COc1ccc2c(Cl)c(-c3nnco3)sc2c1`, the max response was 0.855% (inactive).
For `CCc1nn(CC(=O)N2CCN(CC)CC2)c(=O)c2cccn12`, the max response was -0.288% (inactive).
For `Cc1ccccc1Nc1nc(-c2cccnc2)cs1`, the max response was 40.6% (active).
For `Cc1ccc(C(=O)c2ccc(N3CCN(C)CC3)c([N+](=O)[O-])c2)cc1`, the max response was 18.7% (active).
In the case of `COc1ccc(N(C)S(=O)(=O)c2ccc3c(c2)CC(C)N3C(=O)C2CC2)c(OC)c1` (stereo not given), the max response is reported as 3.16% (inactive).
With `CCN(CC(=O)NCc1cccs1)C(=O)c1cccc(S(=O)(=O)Nc2ccccc2OC)c1` the max response was -1.21% (inactive).
With `CC(=O)c1cc(CN2CCC(n3nccc3NC(=O)c3ccccc3Cl)CC2)cs1` the max response was -1.43% (inactive).
In the case of `CN(C)c1ccc(C=C2C(=O)OC3(CCCC3)OC2=O)cc1`, the max response is reported as 0.693% (inactive).
In the case of `C=CCNC(=O)c1sc(SC)cc1-c1ccc(Cl)cc1`, the max response is reported as -0.634% (inactive).

Source: PubChem BioAssay AID2314 (National Center for Advancing Translational Sciences (NCATS), 2010)
